Compound activity as filed in PubChem BioAssay.
Most compounds without a hit are left out; they make up all but 2.9% or so of the library.
MITF TRPM1 inh – inhibitors of MITF-dependent TRPM1 promoter reporter, primary screen, cell-based, SK-MEL-5, single point, luciferase; SK-MEL-5 TRPM1 promoter luciferase, 24 h; inhibition, % at 12.5 µM; actives 0.83% (n = 330,000); AID 488899, 2010;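 active = mean inhibition across replicates of 60% or more, whatever share of single replicates reaches that level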
Shn3 inh set2 – reduction of Shn3 3'UTR firefly luciferase signal, primary screen, Schnurri-3 inhibitor project, cell-based, Clone20 osteoblasts, set 2; inhibition, % at 12.5 µM; Clone20 osteoblast Shn3 3'UTR firefly luciferase, 24 h; actives 0.52% (n = 360,000); AID 588674, 2011;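 active = mean inhibition of at least 75% with every replicate also reaching 75%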;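 also: 0% = median of neutral control wells and 100% = pilot-screen positive control compound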
Peg3 prom inh – Peg3 promoter-driven luciferase inhibitors, primary screen, cell-based, HeLa, luciferase luminescence; actives 1.7% (n = 360,000); inhibition, % at 20 µM; HeLa PEG-Prom luciferase reporter, overnight;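 active = inhibition of at least 50% at 20 µM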
CF NFkB inh – inhibitors of PAF-induced NF-kB signaling, primary screen, cell-based, GFP fluorescence, uHTS; inhibition, % at 5 µM; KKLEB NF-kB-GFP reporter, GFP fluorescence overnight; actives 0.86% (n = 360,000); AID 588850, 2011;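 active = at least 50% inhibition at 5 µM, scaled per plate between neutral and stimulator controls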;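 also: PAF is a Pseudomonas aeruginosa culture filtrate used as stimulus; plate controls were PAF-stimulated DMSO wells for no effect and unstimulated DMSO wells for full effect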
KKLEB tox – cytotoxicity in KKLEB CF airway cells, primary screen, cytotoxicity control for CF NF-kB inhibitor project, cell-based, uHTS, fluorescence assay plates; AID 602141, 2011; KKLEB CF airway cells viability, ATPlite luminescence, overnight; stronger effect = lower value; cells stimulated with P. aeruginosa culture filtrate; activity change (cytotoxicity), % at 5 µM; actives 0.36% (n = 360,000);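 active = corrected activity change at or below -50% at 5 µM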
LMP1 NFkB inh – EBV LMP1-driven NF-kappaB luciferase reporter inhibitors, primary screen, cell-based, luminescence, single point; inhibition, % at 12.5 µM; actives 0.69% (n = 350,000); LMP1-induced NF-kappaB luciferase reporter cells; in the data active = inhibition above about 41%;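 also: 0% = neutral control wells and 100% = reference inhibitor control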
Starred values were filed as active, the others as inactive; x = not tested or not shown.

SMILES	MITF TRPM1 inh	Shn3 inh set2	Peg3 prom inh	CF NFkB inh	KKLEB tox	LMP1 NFkB inh
Cc1ccc(N2CCN(C3=NC(=O)/C(=C\c4cn[nH]c4-c4ccccc4)S3)CC2)cc1	9.0	42.1	28.6	9.1	17.1	68.6*
Cc1cccc(NC(=O)c2cnc3ccccn3c2=O)c1	14.2	11.9	-10.2	-38.8	-6.1	51.1*
COc1ccc(C(=O)c2cnc3ccccc3c2-c2ccccc2)cc1	2.5	21.9	29.3	45.6	-20.8	9.1
N=C(N)SCP(=O)(c1ccccc1)c1ccccc1	11.0	-4.2	0.0	-18.0	16.7	53.5*
CCCCCSc1nc2c(c(=O)[nH]c(=O)n2C)n1CC	-12.3	-2.0	-10.4	-1.5	3.7	81.8*
Cc1ccc(C2CC(c3cccs3)=NN2C(=O)CCl)cc1 (stereo not drawn)	51.3	-22.4	27.7	77.0*	-60.6*	-12.6
Cc1nc2ccc(C(=O)N(C)Cc3ccco3)cn2c1N(C)C(=O)CCc1ccccc1	x	-27.8	1.4	-11.2	-5.3	x
O=[N+]([O-])CC(c1ccc(F)cc1)c1c[nH]c2ccccc12 (stereo not drawn)	16.6	-7.2	55.0*	12.1	-8.5	3.5
CCC(=O)Nc1cccc(C(=O)/C=C/c2cc(Br)ccc2OC)c1	91.0*	-14.4	103.6*	12.3	5.8	66.8*
C/C(=N\Nc1ncnc2sc(C)c(C)c12)c1ccccn1	66.9*	88.7*	83.9*	-25.8	-3.8	83.7*
O=C(OCc1ccc(Br)cc1)c1cc([N+](=O)[O-])ccc1N1CCOCC1	x	-30.5	0.5	-3.0	-4.5	15.6
COc1cc(NC(=O)c2ccc([N+](=O)[O-])o2)ccc1NC(=O)c1cccs1	87.1*	70.8	58.9*	-28.8	-3.0	-72.6
CN1CCCCc2c1nc1ccccc1c2N (tested in a mixture with another compound)	10.6	19.6	4.7	-21.4	19.6	-7.1
O=C(COC(=O)/C(=C/c1cccs1)c1cccs1)NC(c1ccccc1)c1ccccc1	70.8*	15.9	26.4	0.4	-3.5	-3.3
OCCN1CCN(CC(O)COc2ccc(Cl)cc2)CC1 (stereo not drawn)	-1.5	-7.4	13.2	3.9	-0.2	0.4
COc1ccccc1OCC(O)Cn1c(=N)n(Cc2ccccc2)c2ccccc21 (stereo not drawn)	19.9	87.3*	32.5	1.0	-5.4	-4.0
NC(c1csc(Nc2nncc3ccccc23)n1)c1ccccc1Cl (stereo not drawn)	x	-5.7	14.6	12.5	-17.5	x
COc1ccc(CC(N)c2csc(Nc3nncc4ccccc34)n2)cc1 (stereo not drawn)	x	29.2	121.1*	7.1	-17.1	x
CSc1nc2[nH]c(=O)n(O)c(=O)c2n1Cc1ccccc1	2.1	-52.5	36.5	-18.4	1.0	-0.9
O=c1cc(-c2ccccc2Cl)oc2c(NS(=O)(=O)c3ccccc3C(F)(F)F)ccc(O)c12	5.3	-2.8	-11.8	5.4	-5.1	9.6
COc1cccc2oc3cc(C#CC4(O)CCCCC4)ccc3c(=O)c12	-25.1	-24.1	-94.5	0.7	-33.5	-36.0
COc1ccc2cc(CNCCOCCOCCNCc3ccc4cc(OC)ccc4c3)ccc2c1	91.4*	96.2*	108.6*	30.6	-30.8	-53.6
CCc1nc2c(OCCn3cccc3)cccn2c1N(C)C(=O)c1ccc(C)cc1	x	0.8	-5.4	-7.7	19.7	x
CC1(C(=O)Nc2cccc3ccccc23)CCN1C(=O)Cc1ccccc1Cl (stereo not drawn)	x	1.4	24.1	24.7	-11.6	x
O=C1N(c2ccccc2C(F)(F)F)OC1(Cc1ccccc1)c1ccccc1 (stereo not drawn)	14.3	-12.0	57.8*	42.5	10.2	9.5
N=c1c2c(-c3ccccc3)c(-c3ccccc3)n(Cc3ccccc3)c2ncn1CCCn1ccnc1	94.4*	34.1	106.2*	16.5	-23.7	-54.2
